Calls of active or inactive are those of the source. Rule for the calls: active = hit-call score of the fitted dose curve at least 0.9, where 1 is the maximum; inactive = score below 0.9.

In the experiment the target is human Leukotriene Receptor CysLT1, CYSLTR1 (gene 10800) (UniProt Q9Y271). Nature of the experiment: ERF_FR_GPCR_hCYSLTR1: Eurofins (ERF) G Protein-Coupled Receptor (GPCR) Radioligand Binding LeadHunter Assay for human Leukotriene Receptor CysLT1 Agonism. Here is the method: ERF_FR_GPCR_hCYSLTR1 is a biochemical, single-readout assay that uses extracted gene-proteins in a cell-free assay. Measurements were taken 1 hour after chemical dosing in a 96-well plate. See CysLT1 Human Leukotriene GPCR Binding (Agonist Radioligand) Assay, Cerep.ERF_FR_GPCR_hCYSLTR1 is an assay component calculated from the ERF_FR_GPCR_hCYSLTR1 assay. It is designed to measure radioligand binding using a type of binding reporter as detected by scintillation counting with radiometry technology.Data from the assay component ERF_FR_GPCR_hCYSLTR1 was analyzed at the assay endpoint, ERF_FR_GPCR_hCYSLTR1, in the positive analysis fitting direction relative to DMSO as the negative control and baseline of activity. Using a type of binding reporter, gain-of-signal activity can be used to understand changes in binding as they relate to gene CYSLTR1. To generalize the intended target to other relatable targets, this assay endpoint is annotated to the gpcr intended target family, where the subfamily is leukotriene.
Chain of human Leukotriene Receptor CysLT1, CYSLTR1 (gene 10800) (Q9Y271 whole entry, looked up): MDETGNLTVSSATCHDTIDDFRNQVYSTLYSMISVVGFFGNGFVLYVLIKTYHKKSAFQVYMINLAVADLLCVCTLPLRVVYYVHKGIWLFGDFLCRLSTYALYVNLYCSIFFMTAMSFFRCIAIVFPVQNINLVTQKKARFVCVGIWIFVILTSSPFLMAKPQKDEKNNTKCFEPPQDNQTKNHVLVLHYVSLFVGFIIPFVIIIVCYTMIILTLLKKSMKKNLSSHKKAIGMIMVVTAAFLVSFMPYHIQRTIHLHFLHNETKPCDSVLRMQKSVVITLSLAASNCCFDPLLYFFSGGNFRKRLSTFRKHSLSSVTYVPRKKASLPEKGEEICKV
Human cells are incubated for 60 minutes at room temprature with [3H]LTD4 ligand (0.3 nM) and leukotriene D4 as control inhibitor.Test Sample Requirements: Minimum for 1) Screen: 60 ul of 10 mM stock -OR- 1 mg (pre-weighed) for 10 uM final testing. 2) Dose Response: 90 ul of 10 mM stock -OR- 1 mg (pre-weighed) for a top concentration at 10 uM.
On to `O=C(/C=C/c1ccc(O)cc1)CC(=O)/C=C/c1ccc(O)cc1`, for which the AC50 was 5 µM (active).
